The record followed here is PubChem BioAssay (NCI).

About 83,000 compounds went through this panel and 20% of them were active in at least one assay; those are over-represented in the sample as a whole.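 Single-dose data. Exposure time 48 hours. Values below 10 considered active.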 Unmarked numbers belong to inactive results. The source made the active and inactive calls.

Some test systems named below: NCI-H23 lung; NCI-H226 lung; NCI-H322M lung; HOP-62 NSCLC; NCI-H460 lung; HOP-92 NSCLC; NCI-H522 lung; A549/ATCC NSCLC; 786-0 renal; COLO 205 colon; DU-145 prostate; K-562 leukemia; MALME-3M melanoma; MDA-MB-231 breast; RXF 393 renal; SF-268 CNS; SF-295 CNS; SF-539 CNS; UACC-257 melanoma; M14 melanoma.
What all share (assay): NCI-60 one-dose screen, 48 h (100 = growth as untreated, 0 = no growth, -100 = all killed)
Conditions in all cases: 10 µM unless noted

Consider `Cc1ccc(Cn2cc(COc3ccc4c5ccnc(C)c5n(CCCc5ccccc5)c4c3)nn2)cc1`, for which the growth in the assay on NCI-H23 lung was 84.3%; in the assay on NCI-H226 lung, 98.9%; with NCI-H322M lung, 90.6%; with HOP-62 NSCLC, 87.1%; with NCI-H460 lung, 103%; in the assay with HOP-92 NSCLC, 68.6%. The growth is 66.4% in the assay with NCI-H522 lung; 94.2% in the assay on A549/ATCC NSCLC; 85.9% in the assay with 786-0 renal; 92.2% in the assay with COLO 205 colon; 103% in the assay with DU-145 prostate; 62.3% in the assay with K-562 leukemia. Besides, the growth is 87.9% in the assay with MALME-3M melanoma; 75.8% in the assay on MDA-MB-231 breast; 114% with RXF 393 renal; 95.9% with SF-268 CNS; 87.7% with SF-295 CNS; 89.9% in the assay with SF-539 CNS. In addition, the growth is 109% in the assay on UACC-257 melanoma and 86.2% in the assay on M14 melanoma.

As to `[2H]c1nc(Nc2ncc(F)c(-c3cc(F)c4nc(C)n(C(C)C)c4c3)n2)c([2H])c([2H])c1CN1CCN(CC)CC1`, the growth with NCI-H23 lung is 48.7%; in the assay with NCI-H226 lung, 41.5%; in the assay with NCI-H322M lung it was 41.1%; in the assay with HOP-62 NSCLC, 51.2%; with NCI-H460 lung, 43.9%; with HOP-92 NSCLC, 59.1%. The growth in the assay on NCI-H522 lung was 66.1%; in the assay with A549/ATCC NSCLC it was 36.2%; in the assay with 786-0 renal it was 52.8%; in the assay with COLO 205 colon it was 15.6%; in the assay with DU-145 prostate it was 59%; with K-562 leukemia it was -15.9% (active). Also, the growth in the assay on MALME-3M melanoma is 85.9%; in the assay with MDA-MB-231 breast, 55.5%; in the assay with RXF 393 renal, -8% (active); in the assay on SF-268 CNS, 54%; in the assay with SF-295 CNS it was 59.2%; in the assay on SF-539 CNS it was 67.2%. Further, the growth was 72.3% in the assay with UACC-257 melanoma and 46.3% in the assay with M14 melanoma.

With `CC(C)CNCC(=O)Nc1ccc(Cc2ccc(NC(=O)CNCC(C)C)cc2)cc1`, the growth with NCI-H23 lung is 84%; in the assay on NCI-H226 lung, 68.6%; in the assay on NCI-H322M lung, 78.2%; in the assay with HOP-62 NSCLC it was 59.1%; with NCI-H460 lung, 43.1%; in the assay on HOP-92 NSCLC, 38.4%. For the same molecule, the growth in the assay on NCI-H522 lung is 48.3%; with A549/ATCC NSCLC, 65%; in the assay on 786-0 renal, 42.8%; in the assay with COLO 205 colon, 53.8%; with DU-145 prostate it was 58.3%; in the assay on K-562 leukemia it was -27.7% (active). Besides, the growth in the assay on MALME-3M melanoma is -23% (active); in the assay with MDA-MB-231 breast, -0.499% (active); in the assay with RXF 393 renal, 46.7%; in the assay on SF-268 CNS, 59.7%; in the assay on SF-295 CNS, 78.5%; in the assay with SF-539 CNS, 77.8%. For the same molecule, the growth was 62.6% in the assay with UACC-257 melanoma and 38.6% in the assay with M14 melanoma.

With `COc1cc2c(cc1OC)-c1c(oc3c4c(ccc3c1=O)OC(C)(C)C=C4)CO2`, the growth in the assay on NCI-H23 lung was 45.6%; with NCI-H226 lung, 89.3%; with NCI-H322M lung, 86.2%; with HOP-62 NSCLC, 59.6%; with NCI-H460 lung, 77.1%; in the assay with HOP-92 NSCLC it was 90.2%. The growth was 56.7% with NCI-H522 lung; 71.3% with A549/ATCC NSCLC; 76.6% in the assay on 786-0 renal; 113% in the assay on COLO 205 colon; 90.9% in the assay with DU-145 prostate; 39.9% with K-562 leukemia. For the same molecule, the growth is 93.2% with MALME-3M melanoma; 81.5% in the assay on MDA-MB-231 breast; 96.9% in the assay on RXF 393 renal; 79.4% with SF-268 CNS; 51.7% in the assay on SF-295 CNS; 83.5% in the assay on SF-539 CNS. Moreover, the figures for the growth in the assay on UACC-257 melanoma and with M14 melanoma were 54.8% and 83.1%, respectively.

With `COc1cccc(-c2nc3sccn3c2-c2ccnc(NCCNC(=O)c3ccccc3)n2)c1`, the growth in the assay with NCI-H23 lung was 87.3%; in the assay with NCI-H226 lung, 79.3%; in the assay on NCI-H322M lung it was 110%; with HOP-62 NSCLC, 111%; in the assay on NCI-H460 lung it was 84.9%; in the assay on HOP-92 NSCLC, 77.8%. Also, the growth in the assay on NCI-H522 lung was 61.8%; with A549/ATCC NSCLC, 75.3%; in the assay with 786-0 renal, 78.4%; with COLO 205 colon, 51.8%; in the assay with DU-145 prostate, 100%; in the assay on K-562 leukemia, 67.5%. Moreover, the growth in the assay with MALME-3M melanoma was 26.7%; in the assay with MDA-MB-231 breast, 83.5%; in the assay with RXF 393 renal, 86.3%; in the assay with SF-268 CNS, 92.7%; in the assay with SF-295 CNS, 85.4%; in the assay with SF-539 CNS, 97.7%. For the same molecule, the growth in the assay on UACC-257 melanoma was 69.7%; with M14 melanoma it was 40.1%.

In the case of `N#CC(C#N)=C(C#N)c1c[nH]c2ccccc12`, the growth in the assay on NCI-H23 lung is 87.4%; in the assay with NCI-H226 lung, 78.4%; in the assay with NCI-H322M lung, 110%; in the assay on HOP-62 NSCLC it was 81.2%; in the assay with NCI-H460 lung, 92.8%; in the assay with HOP-92 NSCLC, 41.2%. Besides, the growth with NCI-H522 lung is 57.4%; with A549/ATCC NSCLC, 80.4%; in the assay with 786-0 renal, 82.4%; in the assay on COLO 205 colon, 73.8%; in the assay with DU-145 prostate it was 88%; with K-562 leukemia, 91.3%. Besides, the growth was 86.1% in the assay on MALME-3M melanoma; 84.8% in the assay on MDA-MB-231 breast; 88.2% in the assay with RXF 393 renal; 90.7% with SF-268 CNS; 103% in the assay on SF-295 CNS; 80.4% with SF-539 CNS. The figures for the growth with UACC-257 melanoma and in the assay on M14 melanoma were 85.2% and 79.7%, respectively.

Turning to `Cc1cccc[n+]1CCC[n+]1ccccc1C`, the growth in the assay on NCI-H23 lung is 99.8%; in the assay with NCI-H226 lung, 98.4%; in the assay with NCI-H322M lung it was 109%; with HOP-62 NSCLC it was 84.9%; with NCI-H460 lung it was 106%; in the assay on HOP-92 NSCLC, 86%. The growth is 88.1% in the assay on NCI-H522 lung; 95.7% in the assay on A549/ATCC NSCLC; 84.2% in the assay on 786-0 renal; 91.1% with COLO 205 colon; 111% with DU-145 prostate; 103% in the assay with K-562 leukemia. Besides, the growth in the assay on MALME-3M melanoma is 105%; in the assay on MDA-MB-231 breast, 115%; in the assay on RXF 393 renal, 111%; in the assay on SF-268 CNS, 107%; with SF-295 CNS, 103%; in the assay on SF-539 CNS, 98.9%. Moreover, the growth was 111% in the assay on UACC-257 melanoma and 89.4% in the assay with M14 melanoma.

As to `COc1cc(NS(=O)(=O)c2ccc(N)cc2)ncn1`, the growth with NCI-H23 lung was 101%; with NCI-H226 lung it was 112%; in the assay on NCI-H322M lung it was 104%; with HOP-62 NSCLC it was 108%; in the assay on NCI-H460 lung, 110%; in the assay with HOP-92 NSCLC, 105%. Further, the growth was 114% in the assay with NCI-H522 lung; 102% in the assay with A549/ATCC NSCLC; 99.1% in the assay with 786-0 renal; 113% with COLO 205 colon; 118% in the assay on DU-145 prostate; 92.9% with K-562 leukemia. The growth was 97.4% with MALME-3M melanoma; 94.7% with MDA-MB-231 breast; 112% in the assay with RXF 393 renal; 109% in the assay with SF-268 CNS; 102% in the assay with SF-295 CNS; 112% with SF-539 CNS. The growth in the assay with UACC-257 melanoma was 106%; with M14 melanoma, 107%.
